High-throughput results (PubChem)
PI4K2A block: inhibitors of human PI4K2A; Q9BTU6; purified PI4K2A, ADP-Glo luminescence, 1 h; stronger effect = lower value; activity change, negative = inhibition, % at 76.9 µM; 420,000 compounds, 0.13% hits; AID 1346378; in the data active means activity change below about -50%; inconclusive means mostly about -30% to -49%
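In this quantitative HTS, ADP production by PI4K2A was quantified luminescently after 1 h at ambient temperature; 100 microM adenosine served as plate-quality control.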
TrxR1 substrate: rat thioredoxin reductase 1 substrate activity; Potency, µM (top dose mostly 114 µM); AID 588456; O89049; 390,000 compounds, 0.01% hits; purified TrxR1 substrate turnover, NADPH consumption readout; further: nearly all actives have a fitted effect of over 50% in size
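Rat TrxR1, dispensed at 90 nM, was prereduced with 400 uM NADPH (final) for 5 min at ~22 deg C, then incubated with compound 15 min before 400 uM selenite. A first-read NADPH fluorescence drop versus no-compound background flagged substrates.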
GALK inhibitor: galactokinase (human) inhibition. P51570. Purified GALK, Kinase-Glo residual ATP luminescence. Potency, µM (titrated, usually from 57.5 µM), usual class: inhibitors. 270,000 compounds, 0.007% hits. AID 1868
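Luminescence from leftover ATP (Ultra-Glo luciferase/luciferin) served as read-out after a 1 h room-temperature reaction of 5 nM GALK with 35 uM ATP and 100 uM galactose.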
PKM2 act: PKM2 (human) enzyme activation; Potency, µM (series often up to 57.5 µM), actives largely listed as activators; 260,000 compounds, 0.34% hits; P14618; purified PKM2, Kinase-Glo ATP luminescence, activation; response scale: 0% is enzyme alone, no compound; further: nearly all actives have a fitted effect of over 55% in size
Target sequence (P14618 whole entry, looked up): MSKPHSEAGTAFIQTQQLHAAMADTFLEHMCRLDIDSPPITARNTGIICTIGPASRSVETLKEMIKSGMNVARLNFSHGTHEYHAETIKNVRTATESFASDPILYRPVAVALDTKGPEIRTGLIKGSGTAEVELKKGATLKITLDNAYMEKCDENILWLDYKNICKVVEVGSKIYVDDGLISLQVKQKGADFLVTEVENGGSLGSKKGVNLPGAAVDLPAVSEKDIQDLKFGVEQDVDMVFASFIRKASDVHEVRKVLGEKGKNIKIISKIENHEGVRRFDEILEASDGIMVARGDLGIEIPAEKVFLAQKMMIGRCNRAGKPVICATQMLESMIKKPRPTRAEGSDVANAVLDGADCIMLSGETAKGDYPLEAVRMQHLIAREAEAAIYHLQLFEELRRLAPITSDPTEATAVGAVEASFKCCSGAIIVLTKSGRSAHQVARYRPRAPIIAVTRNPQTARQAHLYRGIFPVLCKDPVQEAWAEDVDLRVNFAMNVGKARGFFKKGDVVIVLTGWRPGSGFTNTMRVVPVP
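Purified hPK-M2 (>95%) run at intermediate activity with 0.1 mM ADP and 0.5 mM PEP in 50 mM imidazole pH 7.2, KCl, MgCl2; 1 h room temperature. ATP formed read by Kinase-Glo luminescence; normalized to uninhibited and no-enzyme controls.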
rTrxR1 inhibitor: rat TrxR1 inhibition; O89049; recombinant rTrxR1, NADPH fluorescence consumption, selenite substrate; 390,000 compounds, 1% hits; AID 588453; Potency, µM (doses to about 114 µM), hits mostly inhibitors; further: nearly all actives have a fitted effect of over 65% in size
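Rat TrxR1 (90 nM in the dispensed reagent) was pre-reduced with 400 uM NADPH for 5 min at room temperature, then incubated with compound for 15 min. After 400 uM selenite was added, NADPH fluorescence (Ex 340/Em 450 nm) was followed for 8 min.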
Numbers stand for hits; 0 = inactive; ? = inconclusive; - = not tested or not shown; [ ] = dose if it differs, or a comment. Compounds with a hit are over-represented: about 1.2% of the library has one in this group of screens. Unless noted, the call rests on the fitted dose curve; in most records, active means well fitted curve in the direction sought with a large enough effect; inconclusive means small, poorly fitted or top-dose-only effect, or another doubt; inactive means no such curve, though single readings can be large; an effect the other way counts as inactive or inconclusive.

SMILES	PI4K2A block	TrxR1 substrate	GALK inhibitor	PKM2 act	rTrxR1 inhibitor
COc1ccccc1-c1ccc(/C=C2/C=C(C)OC2=O)o1	0	0	-	12.6µM	?
Cc1ccc(-n2ncc(C(=O)N3CCC(c4ccccc4)C3)c2C2CCN(C(=O)OC(C)(C)C)CC2)cc1 (stereo unspecified)	0	0	-	-	0
CCOc1ccc(N2C(=O)c3[nH]nc(-c4ccc(OC)cc4)c3C2c2cccs2)cc1 (stereo unspecified)	0	0[11.4 µM]	-	-	0
Nc1ccc(C(=O)NNC(=O)C2COc3ccccc3O2)cc1[N+](=O)[O-] (stereo unspecified)	0	0	-	-	0
COc1ccccc1NC(=O)c1c(NCc2ccc(C)o2)sc2c1CCCCC2	0	0	-	-	14.1µM
CCOc1cc(/C=C2\C(=O)N(CCc3ccc(OC)c(OC)c3)C(C)=C2C(=O)OC)ccc1O	0	0	0	0	?
COc1cc(N/N=C/c2ccccc2O)ncn1	0	0	0	0	0
COc1cc(-c2noc(C3CC(=O)N(c4cc(C)ccc4C)C3)n2)cc(OC)c1OC (stereo unspecified)	0	0	-	-	0
COc1ccc(NC(=O)CSC2=Nc3ccccc3C3=NC(CC(=O)NCc4ccc5c(c4)OCO5)C(=O)N23)cc1 (stereo unspecified)	0	0	-	-	0
Cc1ccc(C(=O)/C=C/C(=O)O)cc1	0	0	0	0	2.8µM
O=C(Nc1ccccc1)NN(C(=O)CCl)c1ccccc1	0	0	0	0	7.94µM
CCc1nnc(NC(=O)c2nc(S(=O)(=O)Cc3cccc(C)c3)ncc2Cl)s1	?	0	0	0[0.46 µM]	40µM
CN(C(=O)COc1ccccc1C(=O)Nc1ccccc1)c1ccccc1	-	0	-	-	0
CCc1ccc(C(=O)c2cn(CC(=O)Nc3ccc4c(c3)OCO4)c3ccc(CC)cc3c2=O)cc1	0	0	-	-	0
CN(C)c1ccc(CNC(=O)c2ccc(Cn3c(SCc4ccccc4)nc4cccnc43)cc2)cc1	0	0	-	-	0
C[C@H]1C2CC(OC(=O)NCCCc3ccccc3)C(C2)[C@H]2CCCCN21 (stereo partly specified)	0	-	-	-	-
COc1ccccc1C1=NC(c2ccccc2)CN1c1ccccc1 (stereo unspecified)	0	0	0	-	22.4µM
OCCCc1nc2n(n1)C(c1cccs1)C=C(c1ccccc1)N2 (stereo unspecified)	-	-	0	0	-
COC(=O)/C(=C/c1c[nH]c2ccccc12)[N+](=O)[O-]	0	0	0	0	12.6µM
CC1CCN(c2ccc(NC(=S)NC(=O)c3ccc(-c4cccc([N+](=O)[O-])c4)o3)cc2)CC1	0	0	0	0	20µM
CCN(CC)C(=O)CSc1nc(-c2ccc(C)cc2)nc2c1Cc1c(CO)cnc(C)c1O2	0	0	-	-	20µM
O=C(C1CC1)N1CCc2cc(Br)c(S(=O)(=O)NCCCN3CCCCC3)cc21	0	-	-	-	-
Cc1ccc(-c2cc(-c3ccc(Cl)cc3)c(C#N)c(N)n2)o1	0	0	0	?	50.1µM
CCOC(=O)C1=C(C)N(c2ccc(C)cc2)C(=O)/C1=C\c1ccc(O)c(OC)c1	0	0	0	0	18µM
COc1ccc2c(c1)CCc1c(C(=O)N3CCOCC3)noc1-2	0	0	0	0	20µM
SMILES	PI4K2A block	TrxR1 substrate	GALK inhibitor	PKM2 act	rTrxR1 inhibitor
O=C(O)CC/C(=N\Nc1ccc(S(=O)(=O)N2CCOCC2)cc1[N+](=O)[O-])c1cccs1	0	79.4µM	0	0	?
O=C(O)CCNc1cc(N2CCN(C(=O)c3ccco3)CC2)c2noc3c2c1C(=O)c1ccccc1-3	-61.0	0	0	0	35.5µM
O=C(C(Cl)c1ccccc1)N1CCCC1 (stereo unspecified)	0	0	0	0	20µM
CC(C)CC(=O)/C=C/n1c(=S)oc2ccccc21	0	0	0	0	6.3µM
CCOc1ccc(NC(=O)N2CCOc3ccccc32)cc1	0	0	-	-	0
CC(=O)N=c1sc2ccccc2n1C	0	0	0	0	0
CC(C)(C)c1cc(N2CCOCC2)n2ncc(-c3ccc(Cl)cc3)c2n1	0	0	0	-	89.1µM
Nc1nc(Br)c2c(F)cccc2c1-c1ccc(Cl)cc1	0	0	0	0	5.6µM
Cc1ccccc1NC(=O)Cc1nc(COC(=O)c2ccc(NC(N)=O)cc2)cs1	0	0	-	-	0
CCSc1ncc(Cl)c(C(=O)Nc2ccccc2OC)n1	0	0	0	0	0
Cc1ccc(-c2nc3c(c(SCC(=O)N(C)c4ccccc4)n2)Cc2c(CO)cnc(C)c2O3)cc1	0	0	-	-	?
Cc1[nH]c2ccc(C(=O)N3CCN(c4cccc(Cl)c4)CC3)cc2c1C	0	0	0	-	0
C/C=C(\C)C(=O)Nc1cccc(C2=NOC3(C2)C[C@@H](C(N)=O)N(C(=O)/C(C)=C/C)C3)c1 (stereo partly specified)	0	0	0	0	0
COCCn1nnnc1C(c1cc2cc(C)ccc2[nH]c1=O)N1CCc2ccccc21 (stereo unspecified)	0	0	0	0	0
O=Cc1[nH]c2ccccc2c1N(C(=O)CCl)c1ccccc1	0	0	0	0	3.55µM
Cc1cc(C)cc(NC2=C(c3ccccc3)C(=O)c3ccccc32)c1	0	0	-	-	0
COc1cccc(C(=O)C(CCC#N)c2ccccc2)c1 (stereo unspecified)	0	-	-	-	-
Cc1cc(C(=O)c2ccccc2)c(NC(=O)CCl)s1	0	0	0	0	20µM
CCN1C(=O)/C(=C\C(=O)c2cccs2)c2cc(Br)ccc21	0	0	0	?	17.8µM
Cc1cccc(N2C(=O)CC(Sc3ncn[nH]3)C2=O)c1 (stereo unspecified)	0	0	0	0	20µM
CCN(Cc1ccncc1)Cc1c(O)ccc2ccccc12	0	0	0	0	5µM
CCOC(=O)[C@@]12CCCC=C1N(CCc1ccc(Cl)cc1)C(=O)[C@H]2CC(=O)N1CCCC1	0	-	-	-	-
CC(CCc1ccccc1)NC(=O)COC(=O)c1ccc(S(C)(=O)=O)c([N+](=O)[O-])c1 (stereo unspecified)	0	0	0	0	0.79µM
COC(=O)[C@@H]1C[C@@]2(O)[C@@H](O)[C@@H](O)[C@@H](O)C[C@H]2N1CC1CC1	-	-	-	0	-
CCCc1nc2sc3ccccc3c(=O)c2c(=O)n1Cc1ccco1	0	0	0	14µM	?
SMILES	PI4K2A block	TrxR1 substrate	GALK inhibitor	PKM2 act	rTrxR1 inhibitor
CNC(=S)N1CCN(S(=O)(=O)c2ccc3ccccc3c2)CC1	0	0	0	20µM	0
Cc1ccc(NC(=O)c2cc(-c3ccc(C)o3)nc3ccccc23)cc1	0	0	0	?	11µM
CC1=NN=C(c2ccccc2)C(c2c[nH]c3ccccc23)N1O (stereo unspecified)	0	0	-	0	?
CC(c1ccccc1)n1cc(C(=O)N2CCCN(Cc3ccccc3)CC2)nn1 (stereo unspecified)	0	-	-	-	-
CSC(SC)=C(C#N)C(=O)c1ccccc1	0	0	-	0	17.8µM
C=CCNC(=O)N1CCN(Cc2nc3ccccc3c(=O)[nH]2)CC1	0	-	-	-	-
C=C1[C@@H](O)[C@H](Cc2ccccc2)N(Cc2ccccc2Br)S1(=O)=O	0	0	-	-	14µM
Cc1ccc(CS(=O)(=O)c2ncc(Cl)c(C(=O)Nc3nnc(C(C)C)s3)n2)cc1	0	0	0	0[0.46 µM]	32µM
Cc1ccc(N2C(=O)CC(Sc3ccccc3C(=O)O)C2=O)cc1 (stereo unspecified)	0	0	0	?	?
